Results from PubChem BioAssay (NCATS).
Records with an inconclusive call do not appear. Activity calls are given as the source filed them. Calls follow the shape of the dose curve; as a rule, active = well fitted cell-killing curve with a large enough effect; inconclusive = small, poorly fitted or top-dose-only effect, or effect the other way; inactive = no such curve, though single readings can be large or run the other way.

Experiment: qHTS of pediatric cancer cell lines to identify multiple opportunities for drug repurposing: Confirmatory screen for LAN-5 cells (AID 1347113); also: nearly all actives have a fitted effect of over 65% in size
Conditions: LAN-5 neuroblastoma cell viability; series mostly up to 45.9 µM
Description: Drug repurposing or repositioning has been offered as a strategy for drug development in oncology programs. This approach has special potential for childhood cancers and other rare or orphan diseases, where the expected return on new drug development has been a disincentive to pharmaceuticals.
In this project we exploit the poly-pharmacology of drugs to discover new indications via phenotypic screening of a panel of 19 well-characterized cell lines derived from solid tumors seen in children and adolescents. The goal is to identify approved drugs with previously unrecognized anticancer properties that has the potential to reveal new mechanisms and biological processes involved in carcinogenesis or drug resistance. We employed a titration-based paradigm (quantitative high-throughput screening or qHTS), where all compounds were tested at multiple concentrations for their effect on cell viability. Concentration-response curves (CRCs) were derived directly from the primary screen, and both potency and efficacy values were used to identify compounds with robust bioactivity profiles. We screened the NIH Chemical Genomics Center (NCGC) Pharmaceutical Collection (NPC) and Mechanism Interrogation Plate (MIPE) small molecule collections of approved and investigational compounds against these cell lines; and measured metabolically active cells after 48 hours of compound treatment as a proxy for cell viability.
Assay Submitter: Nathalia J. Martinez, National Center for Advancing Translational Sciences, National Institutes of Health, Rockville, MD, USA; email: natalia.martinez@nih.gov
[1] Shen, M et al. Quantitative high-throughput phenotypic screening of pediatric cancer cell lines identifies multiple opportunities for drug repurposing. Oncotarget 2017 Dec 19;9(4):4758-4772. PMID 29435139.
The cells were obtained from University of North Carolina (UNC), Pediatric Preclinical Testing Program (PPT), and Coriell Institute (CI).
qHTS cell viability assay:
Cells were assayed in growth media at a density of 500-1,000 cells/well. Five microliters of cells were dispensed into 1,536-well, white, solid-bottom, TC-treated plates (Greiner Bio One) using a multidrop dispenser and incubated at 37 degrees C, 5% CO2, under a humidified atmosphere for 5 hours. Twenty-three nanoliters of compounds and controls (neutral control DMSO or positive control bortezomib at final concentration of 2.3 µM) were subsequently transferred by Kalypsys pintool. For primary screens, the MIPE collection was tested at 11-point dilutions (final concentrations range from 0.78 nM to 46 µM) and the NPC collection at 8-point dilutions (final concentrations range from 0.59 nM to 46 µM). Compounds tested in follow-up screens were assayed at 11-point dilutions. Cells were incubated for 48 hours, followed by addition of 3 µL of CellTiter-Glo (Promega). After a 15 min incubation at room temperature, samples were analyzed for luminescence intensity using a ViewLux High-throughput CCD imager equipped with clear filters.
Potency is read from the fitted curve at half-maximal effect.

SMILES | Potency
CCN1/C(=C/C=C/c2sc3ccccc3[n+]2CC)Sc2ccccc21 | 0.737 µM (active)
CCN(CC)CCOc1ccc2c(c1)C(=O)c1cc(OCCN(CC)CC)ccc1-2 | 11.7 µM (active)
CCCCCCCCCCC[C@@H](C[C@@H]1OC(=O)[C@H]1CCCCCC)OC(=O)[C@H](CC(C)C)NC=O | inactive
O=[N+]([O-])c1ccc(/C=N\O)o1 | inactive
C[C@H]1O[C@@H](O[C@H]2CC[C@@]3(C)[C@H](CC[C@@H]4[C@@H]3C[C@@H](O)[C@]3(C)[C@@H](C5=CC(=O)OC5)CC[C@]43O)C2)C[C@H](O)[C@@H]1O[C@H]1C[C@H](O)[C@H](O[C@H]2C[C@H](O)[C@H](O[C@@H]3O[C@H](CO)[C@@H](O)[C@H](O)[C@H]3O)[C@@H](C)O2)[C@@H](C)O1 | 0.414 µM (active)
CC1CCc2c(N3CCC(O)CC3)c(F)cc3c(=O)c(C(=O)O)cn1c23 (stereo not drawn) | inactive
O=C(CCCN1CC=C(n2c(=O)[nH]c3ccccc32)CC1)c1ccc(F)cc1 | inactive
NC(N)=NN=C(/C=C/c1ccc([N+](=O)[O-])o1)/C=C/c1ccc([N+](=O)[O-])o1 | 1.17 µM (active)
O=C(Oc1cccc2cccnc12)c1ccccc1 | 9.27 µM (active)
C[C@@]12C(=O)OC(=O)[C@]1(C)C1CCC2O1 | 2.93 µM (active)
COc1ccc(C(=O)c2ccccc2)c(O)c1 | inactive
C=C[C@@]1(C)CC(=O)[C@]2(O)[C@@]3(C)[C@@H](O)CCC(C)(C)[C@@H]3[C@H](O)[C@H](OC(C)=O)[C@@]2(C)O1 | inactive
Nc1nc(Cl)nc2c1ncn2[C@@H]1O[C@H](CO)[C@@H](O)[C@@H]1F | 1.65 µM (active)
